# Measurements from PubChem BioAssay AID1347417 (National Center for Advancing Translational Sciences (NCATS), 2020).
# The campaign covered roughly 120,000 compounds. About 5,300 (4.4%) were called active. Entries that show only a call come without a potency. Inconclusive results (about 22%) are left out. Calls follow the shape of the dose curve; as a rule, active = well fitted inhibition curve with a large enough effect; inconclusive = small, poorly fitted or top-dose-only effect; inactive = no such curve, though single readings can be large or run the other way. For the sample, actives were picked, then their nearest neighbours and some compounds at random.
# Assay: qHTS Primary assay for Inhibitors of Plasmodium falciparum Dd2 growth in vitro; also: nearly all actives have a fitted effect of over 65% in size
# Details: P. falciparum Dd2 growth, SYBR Green, 72 h; series mostly up to 28.9 µM
# Summary of the method: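 Readout: SYBR Green fluorescence, 485 nm excitation, 535 nm emission, after ~16 h lysis at 37C. Before that, Dd2-infected red cells (2.5% hematocrit) grew 72 h with compound, 29 uM top final concentration.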
# Potency is read from the fitted curve at half-maximal effect.
row,Structure (SMILES),Potency
1,O=C(c1ccccc1-n1cccn1)N1CCc2c(nc[nH]c2=O)C1,inactive
2,CS(=O)(=O)N1CCC(F)(c2nc(-c3ccccc3)no2)CC1,inactive
3,Cc1ccc(C(=O)N2C[C@@H](Oc3cccnc3)C[C@H]2C(=O)N2CCOCC2)s1,inactive
4,CCOc1ccc(-c2cc(C)n3nc(C(=O)Nc4ccc(C)c(C)c4)cc3n2)cc1,inactive
5,CN1CCCN(S(=O)(=O)c2cccs2)c2ccccc21,inactive
6,Cc1cccc(C(=O)NCCC2CCN(C(=O)Nc3ccc(F)cc3F)CC2)c1,inactive
7,COCC(=O)Nc1ccc([C@@H](O)[C@H]2COCC(=O)N2Cc2ccc(C(F)(F)F)cc2)cc1,12.6 µM (active)
8,CC(C)c1noc(-c2cn(C3CCN(C(=O)COc4ccc(F)cc4)CC3)nn2)n1,10 µM (active)
9,CCC(=O)N1CCc2c(sc3ncnc(NCc4cccnc4)c23)C1,inactive
10,O=C(C[C@@H]1CCNC[C@@H]1Cc1cc(COc2ccccc2)on1)NCc1ccco1,inactive
11,CCN(CCCNC(=O)Cn1ncc2c([nH]c3ccccc32)c1=O)c1cccc(C)c1,inactive
12,CC(C)CNC(=O)N1C[C@@H](Oc2cccnc2)C[C@H]1C(=O)N1CCOCC1,inactive
13,COc1ccc(-c2ccnc3nc(CC(C)C)nn23)c(F)c1,inactive
14,COc1ccc2nc(C[C@@H]3C[C@@H](C(C)C)[C@H](CNC(=O)CC(C)(C)CC(=O)O)C=C3C)[nH]c2c1,inactive
15,C[C@]1(CO)C2CC[C@@H](O)[C@@H](CC(=O)N3CC[C@@H](O)C3)[C@]2(C)CC[C@H]1OC(=O)Nc1ccc(Oc2ccccc2)cc1 (stereo partly specified),inactive
16,COc1ccc(CNC(=O)N2CCCCC2c2noc(COCC3CC3)n2)cc1 (stereo unspecified),inactive
17,COc1ccccc1OCCNC(=O)c1cn2ccnc(-c3ccc(C)cc3)c2n1,inactive
18,CN1CCC(N2CC[C@H](c3nc4ccccc4s3)C2)CC1,inactive
19,O=C(c1cccc(-n2cnnc2)c1)N(Cc1ccsc1)CC1CCCO1 (stereo unspecified),inactive
20,Cc1nn2c(c1-c1ccccc1-c1ccccc1)N(CC1CC1)CCC2,0.316 µM (active)
21,Cc1ccc(CN2CCC(C3CCN(C)CC3)C2)o1 (stereo unspecified),inactive
22,COc1ccc(-c2noc([C@@H]3CCCN3C(=O)CCc3ccccc3)n2)cc1,inactive
23,CC(=O)c1ccc(NC(=O)C2CCN(S(=O)(=O)c3c(C)noc3/C=C/c3ccc(C)cc3)CC2)cc1,inactive
24,Cc1ccc(F)cc1NC(=O)CCSc1nc(-c2ccco2)cc(C(F)(F)F)n1,0.794 µM (active)
25,O=C(CSc1nccn1C1CCCC1)Nc1cc(C(F)(F)F)ccc1Cl,11.2 µM (active)
26,COc1ccc(NC(=O)Cn2c(=O)n(Cc3ccc(C(=O)NCc4ccccc4Cl)cc3)c(=O)c3ccccc32)cc1,10 µM (active)

row,Structure (SMILES),Potency
1,CNC(=O)[C@@H]1C[C@H](n2cc(CN(C)C(=O)c3cccc(F)c3F)nn2)CN1,inactive
2,Cc1ccc(CN2C(=O)[C@@H]3C[C@@H](O)CN3C3(CN(Cc4ccncc4)C3)C2=O)o1,inactive
3,COc1ccc(NC(=O)Cn2cc(C(=O)c3ccncc3)c(=O)c3cc(C)ccc32)cc1Cl,inactive
4,CCc1cc(=O)n(CC(=O)Nc2ccc(OC)c(OC)c2)c(N2CCOCC2)n1,inactive
5,CC1(C)[C@H](Cc2cc(-c3ccccc3)on2)C[C@@H]1NCC1CC1,12.6 µM (active)
6,CCn1cc(CN2CC[C@H]3C(=O)NCCCCCCN(Cc4ccncc4)[C@@H]3C2)c(C)n1,inactive
7,Cc1ccc(S(=O)(=O)N2CCCC(CCC(=O)NC3CCCCC3)C2)cc1 (stereo unspecified),12.6 µM (active)
8,O=C(N1CCCC1)N1CCCC(c2nnc3n2CCNC3)C1 (stereo unspecified),inactive
9,O=C(NCc1ccc2c(c1)OCO2)c1noc(-c2ccc(F)cc2)n1,inactive
10,CCc1cccc(NC(=O)N2CCC(c3noc(COc4ccc(F)cc4)n3)CC2)c1,inactive
11,O=C(Cc1ccsc1)N1CCC(Oc2ccccc2)C1 (stereo unspecified),inactive
12,Cc1ccc(OCCSc2nc3ccc(NC(=O)COc4ccc(C)cc4)cc3s2)cc1,inactive
13,COc1ccc(-c2nc(C3CC3)nc3c2CCN(C(=O)c2ccc(C(F)(F)F)cc2)CC3)cc1,5.01 µM (active)
14,COc1ccc(-c2nc(C(C)C)nc3c2CN(C(=O)c2ccc(C(F)(F)F)cc2)CC3)cc1,inactive
15,Cc1ccccc1-c1ccc(C(=O)NCCCn2ccnc2C(C)C)cn1,inactive
16,COc1cc(NC(=O)c2nc3ccccc3nc2C)cc(OC)c1OC,inactive
17,COCC(=O)Nc1ccc([C@H]2OCC(=O)N[C@@H]2CO)cc1,inactive
18,O=C(c1n[nH]c(=O)c2ccccc12)N1CC2CC(C1)[C@H]1CCCC(=O)N1C2 (stereo partly specified),inactive
19,CCc1nc2c(c(-c3ccc(OC)cc3)n1)CCN(CC1CCCCC1)CC2,inactive
20,Cc1ccccc1-c1[nH]nc2ncc(-c3ccccc3)nc12,3.98 µM (active)
21,c1cncc(CNc2cc(-c3cnc4ccccc4n3)c3cc[nH]c3n2)c1,3.98 µM (active)
22,CCn1cnnc1CC1CCN(C(=O)c2cc(-c3ccc(F)cc3)nc3ccccc23)CC1,inactive
23,CCOc1ccccc1NC(=O)Cn1nnc(C(=O)Nc2ccc(C)c(C)c2)c1N,inactive
24,O=C(CCc1ccccc1)N1CCCCCC1c1nc(-c2ccccc2)no1 (stereo unspecified),inactive
25,COc1ccccc1OCCNC(=O)CCc1cc2cc(C)ccc2[nH]c1=O,inactive
